Assay results as given in PubChem BioAssay (Tox21).
Inconclusive results are not listed. Values without a mark were called inactive. The call rests on the fitted dose curve; in most records, active means well fitted inhibition curve with a large enough effect in the signal ratio in the repeat runs (not every such curve was filed as active); inconclusive means weak or mixed curves, or effect the other way; inactive means flat fitted curve, though single readings scatter; the % refers to the signal ratio.

test: cAMP Responsive Elements (CRE) small molecule antagonists, cell-based qHTS assay (AID 1963591); details: CRE-bla HEK293T, beta-lactamase FRET ratio; series mostly up to 92.4 µM; activity change, negative = inhibition: at the top concentration
From the text: U.S. Tox21 Program National Center for Advancing Translational Sciences [NCATS] Division of Preclinical Innovation [DPI] U.S. Environmental Protection Agency [EPA] National Institutes of Environmental Health Sciences [NIEHS] National Toxicology Program [NTP] U.S. Food and Drug Administration [FDA] Tox21 Assay Overview: CREB (cyclic-AMP Responsive Element Binding Protein) is a cellular transcription factor. It binds to certain DNA sequences called cAMP Responsive Elements (CRE) and regulates the transcription of the genes. […] This cell line can be used to find agonists/antagonists of the cyclic AMP signaling pathway. The activation of the report gene under culture conditions can be detected by fluorescence intensity. This cell line has been used to screen the Tox21 10K compound library to […].
Tox21 Assay Protocol Summary: CRE-bla Hek 293T cells were suspended in assay medium (DMEM containing 10% dialyzed FBS, 0.1 mM NEAA, 1 mM sodium pyruvate and 25 mM HEPES) and dispensed at 2,000 cells/4 uL /well into 1536-well black wall/clear bottom plates using a Multidrop Combi (ThermoFisher Scientific, Waltham, MA) dispenser. After the assay plates were incubated at 37 C/5% CO2 for 18 hrs, 23 nL of compounds dissolved in DMSO, positive controls or DMSO only was transferred to the assay plate by a pintool workstation (Kalypsys, San Diego, CA), followed by addition of 1 […] uL of 1.25uM NKH477 (0.25 uM as final concentration) in assay medium using a Flying Reagent Dispenser (Aurora Discovery, San Diego, CA). The plates were incubated at 37 C and 5% CO2 for 3 hrs. Then 1 uL of LiveBLAzer B/G FRET substrate (Invitrogen, Carlsbad, CA) was added to each well using Bioraptr Flying Reagent Dispenser (FRD, Aurora Discovery, San Diego, CA). The plates were incubated at room temperature for 2 h.
On the % scale 0 is the no-effect control and ±100 the full control effect.

SMILES	activity change, negative = inhibition
CC(C)(C)NCC(O)c1cc(O)cc(O)c1 (stereo not given)	0.591% [at 42.4 µM]
C=C(C)C(=O)OCC(C)(C)COC(=O)C(=C)C	15.3%
CCOC(=O)c1ccc(NC(=O)CN2CCCCC2)cc1	-2.42% [at 42.4 µM]
NCC[C@H](O)C(=O)N[C@@H]1C[C@H](N)[C@@H](O[C@H]2O[C@H](CN)[C@@H](O)[C@H](O)[C@H]2O)[C@H](O)[C@H]1O[C@H]1O[C@H](CO)[C@@H](O)[C@H](N)[C@H]1O	-1.04% [at 0.349 µM]
CC(C)(O)c1ccccc1CC[C@@H](SCC1(CC(=O)O)CC1)c1cccc(/C=C/c2ccc3ccc(Cl)cc3n2)c1	0.694% [at 42.4 µM]
CCOC(=O)CC(C)O (stereo not given)	1.24%
Brc1c2ccccc2cc2ccccc12	12.6%
NC(=O)c1ncn([C@@H]2O[C@H](CO)[C@@H](O)[C@H]2O)c1N	7.89% [at 42.4 µM]
Cc1cc(N)c(S(=O)(=O)O)cc1Cl	0.423%
ClC(Cl)(Br)Br	-8.28%
CCOC(=O)C(C)(C)C	-9.92%
COCCOCC(OC)OC	8.24% [at 42.4 µM]
O=C(O)CCC(=O)C(=O)O	-3.51%
C[C@@H]1O[C@@H](O[C@@H]2[C@@H](O)[C@H](OCCc3ccc(O)c(O)c3)O[C@H](CO[C@@H]3O[C@H](CO)[C@@H](O)[C@H](O)[C@H]3O)[C@H]2OC(=O)/C=C/c2ccc(O)c(O)c2)[C@H](O)[C@H](O)[C@H]1O	4.67%
OCC(O)c1ccccc1 (stereo not given)	5.7%
On1nnc2ccccc21	-2.35%
Nc1nc(N)c(-c2ccccc2)s1	0.28% [at 42.4 µM]
CC(=O)c1cccnc1	-0.84%
CC(=O)Nc1ccccc1C	-4.79%
CC(N)C12CC3CC(CC(C3)C1)C2 (stereo not given)	-3.14% [at 42.4 µM]

SMILES	activity change, negative = inhibition
N#Cc1ccc(C/C(=N/NC(=O)Nc2ccc(OC(F)(F)F)cc2)c2cccc(C(F)(F)F)c2)cc1	-14.8%
Cc1cc(S(=O)(=O)O)c(N)cc1Cl	5.18%
CC(=O)N(CC(O)CN(C(C)=O)c1c(I)c(C(=O)NCC(O)CO)c(I)c(C(=O)NCC(O)CO)c1I)c1c(I)c(C(=O)NCC(O)CO)c(I)c(C(=O)NCC(O)CO)c1I (stereo not given)	-9.55% [at 42.4 µM]
CC1(N)CCC(C(C)(C)N)CC1 (stereo not given)	3.2%
CCOC(=O)/C=C/C(=O)OCC	-1.18%
CCOC(=O)COc1ccc(C)cc1	0.855%
C=C(C)CCO	1.29%
CN(C(=O)C(Cl)Cl)c1ccc(OC(=O)c2ccco2)cc1	-1.08% [at 42.4 µM]
CC(C)=CCC/C(C)=C\C#N	1.01%
COc1cccc(O)c1	-7.25%
c1ccc(SSc2ccccc2)cc1	-9.36%
C=CC/C=C/C	-1.1%
COc1ccccc1OCC(O)COC(N)=O (stereo not given)	-0.821% [at 42.4 µM]
CC(=O)O[C@@H]1CC2CCC1(C)C2(C)C (stereo not given in full)	5.23%
Nc1ccc(NC(=O)c2ccc(N)cc2)cc1	3.07%
Cn1c(N)c(N=O)c(=O)n(C)c1=O	3.97%
COc1ccc(NS(=O)(=O)c2ccc(N)cc2)nn1	0.79% [at 42.4 µM]
COC(=O)N/N=C/c1c[n+]([O-])c2ccccc2[n+]1[O-]	-10.6% [at 42.4 µM]
C=C(C)C(=O)OC1CC(C)CC(C)(C)C1 (stereo not given)	-18.9%
O=C(O)COCC(=O)O	-5%
